tested on: Vero E6 infected with SARS-CoV-2; experiment: morphology score (similarity to uninfected cells); higher = more like uninfected cells; conditions: 24 h

| Compound | morphology score |
| --- | --- |
| CC[C@@H](CO)NC(=O)[C@@H]1C=C2c3cccc4[nH]cc(c34)C[C@H]2N(C)C1 [methylergometrine] (10 µM) | 0.112 |
| O=C1COc2c(CCNCCN(C(=O)CCNCCc3ccc(Cl)c(Cl)c3)C3CCCCC3)ccc(O)c2N1 (10 µM) | -0.232 |
| NCCCC[C@H](NC(=O)[C@@H]1CCCN1C(=O)[C@@H]1CSSC[C@H](NC(=O)CNC(=O)CNC(=O)CN)C(=O)N[C@@H](Cc2ccc(O)cc2)C(=O)N[C@@H](Cc2ccccc2)C(=O)N[C@@H](CCC(N)=O)C(=O)N[C@@H](CC(N)=O)C(=O)N1)C(=O)NCC(N)=O [terlipressin] (10 µM) | 0.0361 |
| CO[C@@H]1[C@H](N(C)C(=O)c2ccccc2)C[C@H]2O[C@]1(C)n1c3ccccc3c3c4c(c5c6ccccc6n2c5c31)C(=O)NC4 [midostaurin] (10 µM) | -0.108 |
| CCOC(=O)c1ccc(OC(=O)CCCCCNC(=N)N)cc1 [gabexate] (10 µM) | 0.0775 |
| Cc1cccc(N(C)C(=S)Oc2ccc3ccccc3c2)c1 [tolnaftate] (10 µM) | 0.136 |

tested on: Vero E6 infected with SARS-CoV-2; experiment: SARS-CoV-2 infection rate relative to infected DMSO; higher = more infection, active = 60 or less; conditions: 24 h

| Compound | SARS-CoV-2 infection rate |
| --- | --- |
| CCOC(=O)[C@H](Cc1ccc([N+](=O)[O-])cc1)NC(=O)c1ccccc1 (10 µM) | 84.5% (inactive) |
| O[C@H]1[C@H](O)[C@@H](O)CN2CC[C@H](O)[C@H]12 [castanospermine] (10 µM) | 112% (inactive) |
| N=C(N)SCCc1ccc(OCc2ccc([N+](=O)[O-])cc2)cc1 (10 µM) | 85.5% (inactive) |
| O=C(CCBr)N1CC[N+]2(CC1)CC[N+]1(CCN(C(=O)CCBr)CC1)CC2 [spirobromin] (10 µM) | 112% (inactive) |
| COC(=O)C1=C(C)NC(C)=C(C(=O)OCCSc2ccccc2)[C@@H]1C (10 µM) | 94.5% (inactive) |
| CC(C)C[C@H](NC(=O)N1CCCCCC1)C(=O)N[C@H](Cc1cn(C)c2ccccc12)C(=O)N[C@H](Cc1ccccn1)C(=O)O (10 µM) | 100% (inactive) |
| COc1cc(NC(=O)Nc2cccc(CNC(=O)O[C@H]3CCOC3)c2)ccc1-c1cnco1 [merimepodib] (10 µM) | 62.5% (inactive) |
| COc1ccc2c(c1)CN(C)CC2c1ccc(Cl)c(Cl)c1 (stereo unspecified) [diclofensine] (10 µM) | 106% (inactive) |
| CNC(=O)c1ccc(Nc2ncc(C(F)(F)F)c(NCc3nccnc3N(C)S(C)(=O)=O)n2)cc1 [defactinib] (0.833333 µM) | 100% (inactive) |
| CCCC(C)(COC(N)=O)COC(=O)NC(C)C (stereo unspecified) (10 µM) | 116% (inactive) |
| CCc1[nH]c(=O)[nH]c1C(=O)c1ccncc1 [piroximone] (10 µM) | 100% (inactive) |
| CCOc1ccc2ccccc2c1C(=O)N[C@@H]1C(=O)N2[C@@H]1SC(C)(C)[C@@H]2C(=O)O [nafcillin] (10 µM) | 112% (inactive) |
| CC12CCC(C(=O)N(CCCCN3CCN(c4ccccn4)CC3)C1=O)C2(C)C (stereo unspecified) [piricapiron] (10 µM) | 103% (inactive) |
| CC(C)(N)C(=O)N[C@H](COCc1ccccc1)C(=O)N1CCC2(CC1)CN(S(C)(=O)=O)c1ccccc12 [ibutamoren] (10 µM) | 108% (inactive) |
| NC1=N[C@@]2(c3cc(NC(=O)c4ccc(F)cn4)ccc3F)COC[C@H]2CS1 (10 µM) | 116% (inactive) |
| c1ccc2[nH]c(-c3cscn3)nc2c1 [tiabendazole] (10 µM) | 111% (inactive) |
| Cc1cc(C)cc(C(=O)O[C@H]2C[C@H]3CC[C@@H](C2)N3C)c1 [tropanyl-3,5-dimethylbenzoate] (10 µM) | 90% (inactive) |
| COc1ccc(Cl)c(Nc2ncnc3cc(OCC4CCN(C)CC4)c(OC)cc23)c1 (10 µM) | 114% (inactive) |
| Cc1cc(N2CCOCC2)cc2[nH]c(-c3c(NC[C@@H](O)c4cccc(Cl)c4)cc[nH]c3=O)nc12 (0.833333 µM) | 110% (inactive) |
| COc1ccc(NS(=O)(=O)c2sc3ccc(Cl)cc3c2C)cc1N1CCNCC1 (10 µM) | 108% (inactive) |

| Compound | SARS-CoV-2 infection rate |
| --- | --- |
| Cc1nn(C)c2c1C(c1cccc(Cl)c1)=NCCN2 [zometapine] (10 µM) | 104% (inactive) |
| C1CCC(NC2CCCCC2)CC1 [dicyclohexylamine] (10 µM) | 114% (inactive) |
| COC(=O)[C@H]1[C@H]2C[C@@H]3c4[nH]c5cc(OC)ccc5c4CCN3C[C@H]2C[C@@H](OC(=O)c2cc(OC)c(OC)c(OC)c2)[C@@H]1OC [reserpine] (10 µM) | 110% (inactive) |
| O=C(c1ccc(F)cc1)C1CCN(CCn2c(=S)[nH]c3ccccc3c2=O)CC1 [altanserin] (10 µM) | 99% (inactive) |
| Cn1nccc1Nc1nccc(-c2ccn([C@H](CO)c3ccc(Cl)c(F)c3)c(=O)c2)n1 (0.833333 µM) | 106% (inactive) |
| CCOC(=O)Nc1ccc2c(c1)N(C(=O)CCN1CCOCC1)c1ccccc1S2 [moracizine] (10 µM) | 112% (inactive) |
| CCCCNc1ncc(-c2ccc(CN3CCOCC3)cn2)c(N[C@H]2CC[C@H](O)CC2)n1 (10 µM) | 113% (inactive) |
| COCCCOc1ccnc(C[S+]([O-])c2nc3ccccc3[nH]2)c1C (stereo unspecified) [rabeprazole] (10 µM) | 106% (inactive) |
| O=c1cc[nH]c(=S)[nH]1 [2-thiouracil] (10 µM) | 108% (inactive) |
| COc1ccc(C2CC(c3c(O)cc(C)oc3=O)=NCCS2)c(OC)c1 (stereo unspecified) (10 µM) | 101% (inactive) |
| CN(C)CCCO[C@@H]1[C@H]2OC(C)(C)O[C@H]2O[C@@H]1[C@H](O)CO [amiprilose] (10 µM) | 104% (inactive) |
| Fc1ccc(Cn2c(NC3CCNCC3)nc3ccccc32)cc1 [tecastemizole] (10 µM) | 111% (inactive) |
| COc1ccc(CCC(=O)Nc2nc3ccc(Cl)cc3s2)cc1OC (10 µM) | 100% (inactive) |
| COc1cc(-n2c(=S)[nH]c3ccccc3c2=O)c(Cl)cc1Cl [mdivi-1] (10 µM) | 112% (inactive) |
| CC[C@@H](CO)NC(=O)[C@@H]1C=C2c3cccc4[nH]cc(c34)C[C@H]2N(C)C1 [methylergometrine] (10 µM) | 96.5% (inactive) |
| O=C1COc2c(CCNCCN(C(=O)CCNCCc3ccc(Cl)c(Cl)c3)C3CCCCC3)ccc(O)c2N1 (10 µM) | 100% (inactive) |
| NCCCC[C@H](NC(=O)[C@@H]1CCCN1C(=O)[C@@H]1CSSC[C@H](NC(=O)CNC(=O)CNC(=O)CN)C(=O)N[C@@H](Cc2ccc(O)cc2)C(=O)N[C@@H](Cc2ccccc2)C(=O)N[C@@H](CCC(N)=O)C(=O)N[C@@H](CC(N)=O)C(=O)N1)C(=O)NCC(N)=O [terlipressin] (10 µM) | 112% (inactive) |
| CO[C@@H]1[C@H](N(C)C(=O)c2ccccc2)C[C@H]2O[C@]1(C)n1c3ccccc3c3c4c(c5c6ccccc6n2c5c31)C(=O)NC4 [midostaurin] (10 µM) | 110% (inactive) |
| CCOC(=O)c1ccc(OC(=O)CCCCCNC(=N)N)cc1 [gabexate] (10 µM) | 102% (inactive) |
| Cc1cccc(N(C)C(=S)Oc2ccc3ccccc3c2)c1 [tolnaftate] (10 µM) | 104% (inactive) |
